Results filed as inconclusive are left out. The source made the active and inactive calls. Unless noted, calls follow the shape of the dose curve; as a rule, active = well fitted curve in the direction sought with a large enough effect in the repeat runs; inconclusive = weak or mixed curves; inactive = no such curve, though single readings can be large; an effect the other way counts as inactive or inconclusive.
Key:
[1] = qHTS assay to identify small molecule agonists of the sonic hedgehog signaling (Shh) pathway (AID 1259368; calls by dose curve;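 also: NIH/3T3-derived 3T3Gli1-Luc cells carrying a stable Gli1-driven firefly luciferase reporter; series mostly up to about 92 µM; nearly all actives have a fitted effect of over 15% in size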)
Procedure, shortened: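 Read-out: firefly luciferase luminescence from a Gli1 response element reporter stably integrated in NIH/3T3-derived 3T3Gli1-Luc cells, measured 30 min at room temperature after reagent addition. Compound exposure lasted 24 hr at 37 C, 5% CO2.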

[2] = qHTS assay to identify small molecule antagonists of the sonic hedgehog signaling (Shh) pathway (AID 1259369; calls by dose curve; also: nearly all actives have a fitted effect of over 45% in size)
Procedure, shortened: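 Luminescence readout: firefly Luc under Gli1 response element in 3T3Gli1-Luc cells (NIH/3T3 clone). Antagonist mode, stimulation by conditioned medium; compound exposure 24hr at 37 C, 5% CO2.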

[3] = target: Estrogen receptor beta (Homo sapiens) (UniProt Q92731); assay: qHTS assay to identify small molecule agonists of the estrogen receptor beta (ER-beta) signaling pathway (AID 1259377; active = well fitted activation curve with a large enough effect in the signal ratio in the repeat runs, not every such curve was filed as active; the % refers to the signal ratio)
Procedure, shortened: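 A UAS-controlled beta-lactamase reporter in ER-beta-UAS-bla HEK293T cells reports receptor activation. Compounds act for 16 hr at 37C in 2% charcoal-stripped serum, and a FRET substrate is read by fluorescence after 2 hours.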

[4] = target: Estrogen receptor beta (Homo sapiens) (UniProt Q92731); assay: qHTS assay to identify small molecule antagonists of the estrogen receptor beta (ER-beta) signaling pathway (AID 1259378; active = well fitted inhibition curve with a large enough effect in the signal ratio in the repeat runs, not every such curve was filed as active; the % refers to the signal ratio)
Procedure, shortened: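 ER-beta-UAS-bla HEK293T (GripTite) cells in 2% charcoal-stripped FBS medium were preincubated 6 hr at 37C, dosed with compound, then stimulated with 1 nM E2 (final) for 16 hr; beta-lactamase reporter read by B/G FRET fluorescence after 2 hr substrate loading.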

[5] = qHTS assay to identify small molecule agonists of the androgen receptor (AR) signaling pathway in the presence of an antagonist - cell viability counter screen (AID 1259379);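 also: MDA-kb2 human breast cancer cells carrying an MMTV luciferase reporter; series mostly up to about 92 µM; nearly all actives have a fitted effect of over 25% in size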
Procedure, shortened: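 Viability counter screen: CellTiter-Fluor fluorescence, measured in the same wells as the luciferase read-out. MDA-kb2 cells, 3,000/well, with nilutamide at 3.0uM final and compounds at 15 concentrations, 16 hr at 37C, 0% CO2.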

[6] = qHTS assay to identify small molecule agonists of the estrogen receptor beta (ER-beta) signaling pathway - cell viability counter screen (AID 1259380); also: nearly all actives have a fitted effect of over 30% in size
Procedure, shortened: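 Luminescence read-out (CellTiter-Glo, 30 min, room temp) taken in the same wells as the beta-lactamase reporter assay; ER-beta-UAS-bla HEK293T cells exposed to DMSO-dissolved compounds for 16 hr at 37C in 2% charcoal-stripped FBS medium.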

[7] = target: Estrogen receptor (Homo sapiens) (UniProt P03372); assay: qHTS assay to identify small molecule agonists of the estrogen receptor alpha (ER-alpha) signaling pathway in the presence of an antagonist (AID 1259383; calls by dose curve; also: top concentration of the series differs between compounds; nearly all actives have a fitted effect of over 15% in size)
Procedure, shortened: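 Luciferase luminescence (ONE-Glo, 30min at room temperature) measured in VM7Luc4E2 cells after 22hr compound exposure at 15 concentrations, with 10.0nM ICI-182,780 final present; cells express endogenous ER-alpha and carry four EREs upstream of luciferase.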

[8] = qHTS assay to identify small molecule agonists or antagonists of the thyroid stimulating hormone receptor (TSHR) signaling pathway - wild type cell line counter screen (AID 1259384; calls by dose curve)
Procedure, shortened: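 Wild-type HEK293 cells were plated 18 h at 37 C/5% CO2, pin-dosed with compound plus Ro20-1724 medium, held 30 min at room temperature, then given cAMP-d2 and anti-cAMP-cryptate; fluorescence was read after 1 h. Fifteen concentrations, triplicate.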

[9] = target: Thyrotropin receptor (Homo sapiens) (UniProt P16473); assay: qHTS assay to identify small molecule antagonists of the thyroid stimulating hormone receptor (TSHR) signaling pathway (AID 1259385; calls by dose curve; also: nearly all actives have a fitted effect of over 20% in size)
Procedure, shortened: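 TSHR-HEK293 cells were plated and held 18 h at 37C/5% CO2, then given compound plus Ro20-1724 and stimulated with TSH at 1.5 ng/mL final. After 30 min at room temperature, cAMP was detected with cAMP-d2/anti-cAMP-cryptate (1 h) by fluorescence.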

[10] = qHTS assay to identify small molecule agonists of the estrogen receptor alpha (ER-alpha) signaling pathway in the presence of an antagonist - cell viability counter screen (AID 1259386);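 also: series mostly up to about 92 µM; cells exposed to compounds for 22 h at 37 °C before the viability read; nearly all actives have a fitted effect of over 30% in size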
Procedure, shortened: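 Read-out: CellTiter-Fluor fluorescence after 1hr reagent incubation, measured in the same wells as the luciferase readout. VM7Luc4E2 cells were exposed to 15 compound concentrations with 10.0nM ICI-182,780 for 22hr at 37C.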

[11] = target: Progesterone receptor (Homo sapiens) (UniProt P06401); assay: qHTS assay to identify small molecule agonists of the progesterone receptor (PR) signaling pathway (AID 1346784; calls by dose curve; also: nearly all actives have a fitted effect of over 30% in size)
Procedure, shortened: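 Agonist mode, quantitative HTS format in a HEK 293T line expressing a UAS-controlled beta-lactamase reporter; 16 hr compound exposure at 37C in 2% charcoal-stripped FBS, then LiveBLAzer B/G FRET fluorescence.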

[12] = target: Progesterone receptor (Homo sapiens) (UniProt P06401); assay: qHTS assay to identify small molecule antagonists of the progesterone receptor (PR) signaling pathway (AID 1346795; active = well fitted inhibition curve with a large enough effect in the signal ratio in the repeat runs, not every such curve was filed as active; the % refers to the signal ratio)
Procedure, shortened: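 HEK293T PR-UAS-bla reporter cells in charcoal-stripped serum (2%) received compound after a 6 hr settling period, followed by R5020 agonist at 1 nM final; 16 hr incubation preceded the FRET substrate step and fluorescence measurement.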

[13] = qHTS assay to identify small molecule antagonists of the progesterone receptor (PR) signaling pathway - cell viability counter screen (AID 1346798); also: series mostly up to about 92 µM; nearly all actives have a fitted effect of over 50% in size
Procedure, shortened: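 Same-well multiplex: after 16 hr at 37C with compound and R5020 stimulation, HEK293T cells carrying a UAS-bla reporter received LiveBLAzer substrate (2 hr RT), then CellTiter-Glo (30 min RT) for luminescent viability.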

[14] = qHTS assay to identify small molecule agonists of the progesterone receptor (PR) signaling pathway - cell viability counter screen (AID 1346799; calls by dose curve; also: nearly all actives have a fitted effect of over 45% in size)
Procedure, shortened: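 Counter screen for cytotoxicity: compound-treated PR-UAS-bla HEK293T cells (16 hr, 37C, 5% CO2) were assayed with CellTiter-Glo, luminescence measured after 30 min at room temperature.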

[15] = qHTS assay to identify small molecule antagonists of the TGF-beta/Smad signaling pathway - cell viability counter screen (AID 1346824); also: nearly all actives have a fitted effect of over 50% in size
Procedure, shortened: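 SBE-bla HEK 293T cells were plated overnight at 37 C, then given compounds in DMSO plus TGF-beta1 (added as 0.25 ng/mL solution) for 5 hr. After the bla read, CellTiter-Glo was added to the same wells and luminescence read after 30 min at room temperature.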

[16] = qHTS assay to identify small molecule agonists of the TGF-beta/Smad signaling pathway - cell viability counter screen (AID 1346829); also: top concentration of the series differs between compounds; nearly all actives have a fitted effect of over 45% in size
Procedure, shortened: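 CellTiter-Glo luminescence readout; SBE-bla HEK 293T cells, overnight plating, compound 5 hr at 37 C/5% CO2, then bla substrate 2 hr RT, then CellTiter-Glo 30 min RT.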

[17] = qHTS assay to identify small molecule agonists of the TGF-beta/Smad signaling pathway (AID 1346859; active = well fitted activation curve with a large enough effect in the signal ratio in the repeat runs, not every such curve was filed as active; the % refers to the signal ratio; also: series mostly up to about 77 µM)
Procedure, shortened: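 Smad-responsive beta-lactamase reporter cells (HEK 293T) received compounds from DMSO stocks after overnight attachment, were incubated 5 hr, then treated 2 hr with FRET substrate before dual-emission fluorescence measurement (405 nm excitation).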

[18] = qHTS assay to identify small molecule antagonists of the estrogen receptor beta (ER-beta) signaling pathway - cell viability counter screen (AID 1259382); also: series mostly up to about 92 µM; nearly all actives have a fitted effect of over 55% in size
Procedure, shortened: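 Luminescent ATP read-out (CellTiter-Glo, 30 min, RT) taken in the same wells as the bla reporter assay. HEK293T ER-beta-UAS-bla cells in 2% charcoal-stripped FBS were exposed to compounds with 1nM E2 for 16 hr at 37C.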

[19] = target: Thyrotropin-releasing hormone receptor (Homo sapiens) (UniProt P34981); assay: qHTS assay to identify small molecule antagonists of the thyrotropin-releasing hormone receptor (TRHR) signaling pathway (AID 1346877; active = well fitted inhibition curve with a large enough effect in the repeat runs, not every such curve was filed as active; also: series mostly up to about 51 µM)
Procedure, shortened: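 HEK293/TRHR cells, 18 h, 37 °C; Ca2+ dye 2 h; cpd 5 min RT; TRH 1 nM final; fluorescence read 3 min, 1 s intervals; 15 concs, triplicate.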

Measured: Potency

Sequence of Estrogen receptor (Homo sapiens) (P03372 whole entry, looked up): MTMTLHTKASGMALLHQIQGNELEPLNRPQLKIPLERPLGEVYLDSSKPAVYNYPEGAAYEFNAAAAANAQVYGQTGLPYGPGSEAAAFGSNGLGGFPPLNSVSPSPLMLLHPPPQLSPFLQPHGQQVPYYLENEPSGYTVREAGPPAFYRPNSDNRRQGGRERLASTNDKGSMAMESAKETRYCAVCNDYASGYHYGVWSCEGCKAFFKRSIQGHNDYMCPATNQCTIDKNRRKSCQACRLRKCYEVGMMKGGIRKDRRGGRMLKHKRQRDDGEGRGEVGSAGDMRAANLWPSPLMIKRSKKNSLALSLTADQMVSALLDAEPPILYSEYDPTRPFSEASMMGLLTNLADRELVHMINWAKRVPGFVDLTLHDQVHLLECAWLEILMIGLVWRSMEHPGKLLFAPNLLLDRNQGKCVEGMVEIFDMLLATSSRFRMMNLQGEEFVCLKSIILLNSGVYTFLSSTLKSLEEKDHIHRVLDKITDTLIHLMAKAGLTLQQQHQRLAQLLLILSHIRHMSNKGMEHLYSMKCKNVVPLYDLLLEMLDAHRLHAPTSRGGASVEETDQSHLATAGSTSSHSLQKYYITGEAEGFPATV
Sequence of Progesterone receptor (Homo sapiens) (P06401 whole entry, looked up): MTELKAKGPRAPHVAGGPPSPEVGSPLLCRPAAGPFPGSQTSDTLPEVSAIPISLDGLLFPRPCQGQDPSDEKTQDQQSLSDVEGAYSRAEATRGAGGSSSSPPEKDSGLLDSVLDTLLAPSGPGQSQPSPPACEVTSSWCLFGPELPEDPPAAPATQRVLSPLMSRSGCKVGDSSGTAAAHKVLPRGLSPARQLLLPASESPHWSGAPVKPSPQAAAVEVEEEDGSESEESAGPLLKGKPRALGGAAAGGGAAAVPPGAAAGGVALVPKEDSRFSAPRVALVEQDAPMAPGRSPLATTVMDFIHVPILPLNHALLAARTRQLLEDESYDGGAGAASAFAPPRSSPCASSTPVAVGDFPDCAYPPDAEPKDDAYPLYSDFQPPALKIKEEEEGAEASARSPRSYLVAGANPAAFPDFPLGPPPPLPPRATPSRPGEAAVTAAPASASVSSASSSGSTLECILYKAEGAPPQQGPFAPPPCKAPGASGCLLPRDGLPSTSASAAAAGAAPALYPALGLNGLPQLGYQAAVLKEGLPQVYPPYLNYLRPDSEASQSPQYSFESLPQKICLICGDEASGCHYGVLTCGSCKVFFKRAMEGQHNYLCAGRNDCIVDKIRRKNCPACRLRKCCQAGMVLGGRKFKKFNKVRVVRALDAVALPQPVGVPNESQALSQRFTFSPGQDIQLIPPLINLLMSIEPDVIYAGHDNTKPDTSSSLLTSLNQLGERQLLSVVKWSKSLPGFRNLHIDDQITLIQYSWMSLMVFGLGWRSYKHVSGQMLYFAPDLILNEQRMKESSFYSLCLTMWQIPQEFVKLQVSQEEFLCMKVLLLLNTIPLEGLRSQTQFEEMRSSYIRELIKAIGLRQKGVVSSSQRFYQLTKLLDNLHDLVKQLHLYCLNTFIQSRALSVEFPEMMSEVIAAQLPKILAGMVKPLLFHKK
Sequence of Thyrotropin receptor (Homo sapiens) (P16473 whole entry, looked up): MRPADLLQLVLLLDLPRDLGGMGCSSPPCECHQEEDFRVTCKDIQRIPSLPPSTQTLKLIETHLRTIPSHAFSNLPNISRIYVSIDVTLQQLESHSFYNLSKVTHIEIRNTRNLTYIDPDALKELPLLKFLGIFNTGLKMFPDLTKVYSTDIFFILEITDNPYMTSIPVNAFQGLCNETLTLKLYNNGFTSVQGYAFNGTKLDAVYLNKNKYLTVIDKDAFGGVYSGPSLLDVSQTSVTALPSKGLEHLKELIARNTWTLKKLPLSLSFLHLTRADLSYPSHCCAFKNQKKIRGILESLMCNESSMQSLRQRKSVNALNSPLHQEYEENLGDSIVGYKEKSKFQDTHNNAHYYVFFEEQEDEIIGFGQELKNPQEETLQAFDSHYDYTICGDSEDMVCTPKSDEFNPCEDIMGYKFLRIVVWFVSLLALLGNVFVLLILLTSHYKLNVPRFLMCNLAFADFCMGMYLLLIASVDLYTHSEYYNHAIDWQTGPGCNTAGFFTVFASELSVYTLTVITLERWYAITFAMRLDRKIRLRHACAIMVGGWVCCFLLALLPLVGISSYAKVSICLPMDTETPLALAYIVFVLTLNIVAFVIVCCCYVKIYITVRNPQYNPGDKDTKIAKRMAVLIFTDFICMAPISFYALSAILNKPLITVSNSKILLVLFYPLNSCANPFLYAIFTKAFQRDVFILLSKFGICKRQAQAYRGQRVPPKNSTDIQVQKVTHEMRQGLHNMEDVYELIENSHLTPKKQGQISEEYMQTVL
Sequence of Estrogen receptor beta (Homo sapiens) (Q92731 whole entry, looked up): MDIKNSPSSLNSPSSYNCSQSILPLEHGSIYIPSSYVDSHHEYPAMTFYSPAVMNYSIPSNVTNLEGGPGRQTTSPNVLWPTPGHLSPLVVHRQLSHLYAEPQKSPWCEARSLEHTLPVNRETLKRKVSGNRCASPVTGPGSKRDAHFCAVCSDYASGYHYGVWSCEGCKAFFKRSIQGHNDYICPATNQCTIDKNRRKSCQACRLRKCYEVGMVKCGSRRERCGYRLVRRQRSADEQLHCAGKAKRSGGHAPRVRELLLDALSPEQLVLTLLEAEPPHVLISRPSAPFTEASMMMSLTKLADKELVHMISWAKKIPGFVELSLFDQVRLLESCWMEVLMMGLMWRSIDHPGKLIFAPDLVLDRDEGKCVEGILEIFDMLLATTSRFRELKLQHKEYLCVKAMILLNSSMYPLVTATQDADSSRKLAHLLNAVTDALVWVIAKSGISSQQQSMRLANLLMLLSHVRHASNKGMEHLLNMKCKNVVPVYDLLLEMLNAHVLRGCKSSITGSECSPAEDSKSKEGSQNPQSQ
Sequence of Thyrotropin-releasing hormone receptor (Homo sapiens) (P34981 whole entry, looked up): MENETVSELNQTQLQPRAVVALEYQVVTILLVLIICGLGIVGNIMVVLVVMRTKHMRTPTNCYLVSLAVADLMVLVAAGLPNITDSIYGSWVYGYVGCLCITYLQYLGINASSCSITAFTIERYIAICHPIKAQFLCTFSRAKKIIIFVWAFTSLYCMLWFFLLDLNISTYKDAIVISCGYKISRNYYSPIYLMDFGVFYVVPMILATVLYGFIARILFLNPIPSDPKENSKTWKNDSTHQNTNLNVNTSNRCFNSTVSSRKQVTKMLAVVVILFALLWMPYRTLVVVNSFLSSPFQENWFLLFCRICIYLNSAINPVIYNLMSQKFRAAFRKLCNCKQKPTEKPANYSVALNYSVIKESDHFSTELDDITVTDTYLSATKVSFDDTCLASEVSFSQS

CCN(CC)C(=O)c1ccc(O)c(OC)c1
inactive: [1] | [2] | [3] | [4] | [5] | [6] | [7] | [8] | [9] | [10] | [11] | [12] | [13] | [14] | [15] | [16] | [17]

CC(C)(C)OC(=O)N1C[C@@H](F)C[C@H]1C(=O)O
inactive: [1] | [2] | [3] | [5] | [6] | [18] | [7] | [8] | [9] | [10] | [11] | [12] | [13] | [14] | [15] | [16] | [17] | [19]

Cn1cnc2c(=O)[nH]c(N)nc21
inactive: [1] | [2] | [3] | [4] | [5] | [6] | [8] | [9] | [10] | [11] | [12] | [13] | [14] | [15] | [16] | [17]

NS(=O)(=O)c1cc(C2(O)NC(=O)c3ccccc32)ccc1Cl (stereo unspecified)
inactive: [1] | [2] | [3] | [5] | [18] | [8] | [9] | [10] | [11] | [13] | [14] | [15] | [16] | [17]

COc1cccc(OC)c1
inactive: [1] | [2] | [3] | [4] | [5] | [6] | [8] | [9] | [10] | [11] | [12] | [13] | [14] | [15] | [16] | [17] | [19]

C1=C\CC/C=C\CC/C=C\CC/1
inactive: [1] | [2] | [3] | [5] | [6] | [18] | [10] | [11] | [12] | [13] | [14] | [15] | [16] | [17]

Oc1cc(O)c2c(c1)O[C@H](c1ccc(O)c(O)c1)[C@H](O)C2
inactive: [1] | [2] | [3] | [5] | [6] | [7] | [8] | [9] | [10] | [11] | [13] | [14] | [15] | [16] | [17]

From PubChem BioAssay (Tox21)
